# ALOX15B inhib: 15-hLO-2 (ALOX15B) enzyme inhibition | Potency, µM (series often up to 57.1 µM), for the others: top-dose activity change, negative = inhibition, hits mostly inhibitors | purified 15hLO-2, xylenol orange hydroperoxide absorbance | hit rate 0.56% among 110,000; note: potency is the fitted concentration of half-maximal effect; nearly all actives have a fitted effect of over 60% in size
# Target sequence (O15296 whole entry, looked up): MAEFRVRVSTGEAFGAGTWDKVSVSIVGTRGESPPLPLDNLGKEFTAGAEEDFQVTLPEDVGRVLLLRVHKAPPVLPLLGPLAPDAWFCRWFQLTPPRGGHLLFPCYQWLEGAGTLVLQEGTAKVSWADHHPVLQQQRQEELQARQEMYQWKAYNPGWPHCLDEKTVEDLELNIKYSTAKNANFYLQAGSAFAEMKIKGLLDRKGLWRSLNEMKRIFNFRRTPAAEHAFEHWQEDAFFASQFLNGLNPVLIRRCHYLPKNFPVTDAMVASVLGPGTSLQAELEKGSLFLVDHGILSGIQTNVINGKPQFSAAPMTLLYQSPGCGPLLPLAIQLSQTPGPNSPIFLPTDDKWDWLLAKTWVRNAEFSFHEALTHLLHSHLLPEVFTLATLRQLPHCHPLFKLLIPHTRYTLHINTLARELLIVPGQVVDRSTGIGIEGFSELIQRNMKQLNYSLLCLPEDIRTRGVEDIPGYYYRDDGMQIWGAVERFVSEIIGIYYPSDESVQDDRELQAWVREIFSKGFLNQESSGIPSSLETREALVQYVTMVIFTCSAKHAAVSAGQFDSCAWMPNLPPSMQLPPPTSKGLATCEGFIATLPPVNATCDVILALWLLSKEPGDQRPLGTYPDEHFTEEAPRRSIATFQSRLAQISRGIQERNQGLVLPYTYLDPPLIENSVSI
#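 Screening format was qHTS against 50 nM purified 15hLO-2 in Hepes pH 7.5 with detergent. Activity follows hydroperoxide formation from 45 uM arachidonic acid, measured as 573:405 nm absorbance ratio of the ferric-xylenol orange complex.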
# PNC inhibitor: perinucleolar compartment assembly inhibition; PC3M PTB-GFP, PNC prevalence imaging, 16 h; stronger effect = lower value; activity change (PNC), negative = inhibition, % at 10 µM; hit rate 3.1% among 140,000;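 active = readout at or below -70, meaning at least 70% loss of cells showing the perinucleolar compartment, a nuclear body marking cancer cells; inconclusive = readout between -30 and a set limit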;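 note: plate controls were DMSO wells for no effect and camptothecin positive control wells for full effect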
#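 PC3M cells stably expressing PTB-GFP, 750–1000 cells/well, treated 16 h at 37 °C with compound (23 nl of library stock), in duplicate. After paraformaldehyde fixation and Hoechst stain, imaged at 20x; PNC prevalence scored by image analysis.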
# ALOX12 inhib: blocks human 12-lipoxygenase activity; hit rate 0.12% among 150,000; Potency, µM (titrated, usually from 57.1 µM), for the others: at the top dose activity change, negative = inhibition, hits mostly inhibitors; purified 12-hLO, xylenol orange hydroperoxide absorbance; P18054; note: potency is the fitted concentration of half-maximal effect; nearly all actives have a fitted effect of over 55% in size
#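 150 nM 12hLO, 25 mM Hepes pH 7.0 + 0.01% Triton X-100; cpd preinc 15 min RT; 40 uM arachidonic acid, 30 min RT; Fe-XO 30 min; A573/A405 ratio as read-out.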
# * = called active by the depositor; ? = inconclusive; / = no result shown; [ ] = remark or other dose. Sampled rows, rich in hits. Any-hit rate of the full collection: about 3.2%. Unless noted, calls come from the whole dose curve; as a rule, active = well fitted curve in the direction sought with a large enough effect; inconclusive = small, poorly fitted or top-dose-only effect, or another doubt; inactive = no such curve, though single readings can be large; an effect the other way counts as inactive or inconclusive. Unless noted, % is set by controls: 0 for no effect and ±100 for the full control effect.
SMILES,ALOX15B inhib,PNC inhibitor,ALOX12 inhib
C[C@H](O)[C@H](O)[C@@H]1CNc2nc(N)[nH]c(=O)c2N1,-15.8%,/,-7.4%
Cc1ccc(CSc2nnc(-c3ccc(S(=O)(=O)N4CCCC4)cc3)o2)cc1,2.1%,-91.5*,-1.3%
COc1ccccc1CNc1ncnc2ccc(-c3ccoc3)cc12,38.4%,/,/
Cc1cc(=O)[nH]c(SCC(=O)N2CCCc3ccccc32)n1,/,-100.0*,-2.6%
O=C(O)c1ccc(COc2c(F)c(F)c(F)c(F)c2F)o1,/,-100.0*,-3.7%
Cc1cc(C(=O)Oc2ccccc2C(=O)O)c(C)o1,7.3%,-100.0*,-4.3%
C/C(=N\NC(=O)Cc1cccn1C)c1cccs1,/,7.2,-3.5%
CC1=CC2C(C(C)C)CCC(C)(O)C2CC1 (stereo unspecified),-6.0%,/,-0.7%
Nn1c(-c2ccco2)n[nH]c1=S,14.6%,-24.5,-2.2%
CC1CCC(NC(=O)Cn2c(=O)[nH]c3ccsc3c2=O)CC1 (stereo unspecified),-9.5%,-27.3,-2.6%
COC(=O)c1cn(Cc2cccc(C)c2)nn1,/,-9.1,-3.3%
Nc1nc(SCC(=O)Nc2ccccc2Sc2ccccc2)n[nH]1,7.7%,-111.3*,0.1%
CCC(=O)NCCn1c(C)cc2ccccc21,-5.1%,41.7,-2.9%
CCOCCCNC(=O)C(c1ccc(C)cc1)N(Cc1ccc2c(c1)OCO2)C(=O)CNC(C)=O (stereo unspecified),/,-100.0*,-0.8%
CNS(=O)(=O)c1cccc(C(=O)OCc2cc(=O)n3cc(Br)ccc3n2)c1,/,-13.5,-3.3%
COCCN(C(=O)COc1ccccc1)c1nnc(-c2cccnc2)s1,-6.1%,-28.3,4.2%
N#CCCCSC1=C(C#N)C(c2ccccc2Cl)CC(=O)N1 (stereo unspecified),1.4%,21.5,-2.2%
Cc1cc(C)n(C(CC(=O)N2CCc3ccccc3C2)C(=O)O)n1 (stereo unspecified),0.1%,-126.5*,-2.0%
O=C1c2ccccc2C(=O)N1CCc1nc(-c2ccccn2)no1,-7.9%,8.2,-2.9%
N#CC1=C2SCN(c3ccccc3)CN2C(=O)CC1c1ccccc1Cl (stereo unspecified),7.94µM*,-1.0,?
CCN1CCc2c(sc(NC(=O)c3ccc(S(=O)(=O)N4CCOCC4)cc3)c2C(N)=O)C1,0.3%,27.2,3.6%
CCCCc1cc2c(cn1)C(=O)C(C)(OC(C)=O)C(=O)C2 (stereo unspecified),/,/,0.0%[11.4 µM]
CN(c1ccc(C(=O)NCc2ccncc2)cc1)S(C)(=O)=O,1.6%,0.7,-0.9%
O=C(COc1ccccc1Cl)Nc1ccc2c(c1)OCCO2,-2.1%,13.8,-5.6%
CCN(C=NC1=NN(c2cccc(C(F)(F)F)c2)CC1)CC,/,22.5,-12.0%
SMILES,ALOX15B inhib,PNC inhibitor,ALOX12 inhib
CC(C)(C)C(=O)CSc1nc2ncc(Br)cc2[nH]1,3.9%,-97.8*,-1.7%
NCCc1nnc(SCC(N)=O)o1,4.2%,9.8,-3.7%
COc1ccc(OC)c(NC(=O)c2cc3n(n2)C(C(F)(F)F)CC(c2ccc4c(c2)OCO4)N3)c1 (stereo unspecified),3.3%,-23.8,2.5%
O=C(/C=C\c1ccc(O)c(O)c1)OCCc1ccccc1,12.6µM*,/,?
O=C(N[C@@H](c1ccccc1)[C@@H]1C[C@H]1C(=O)NCc1ccccc1)OCc1ccccc1,21.8%,/,0.5%
Cc1nnsc1SCCNC(=O)c1c(F)cccc1F,7.6%[11.4 µM],-81.5*,0.4%
COc1ccc(-n2cc(-c3ccc(C)cc3)[n+]3c2SCC3)cc1,/,?,-1.9%
O=C(CSc1nc(O)cc(=O)[nH]1)N1CCCc2ccccc21,2.7%,-29.8,-1.7%
CCCn1c(C)nc2c(NCCOC)nc(C)nc21,3.0%,/,-0.9%
CC(=O)NCCNc1nc(-c2cccc(C#N)c2)nc2ccccc12,-1.6%,/,/
CC1(C(=O)CSc2ncn[nH]2)CCC(=O)O1 (stereo unspecified),5.4%,-4.1,-1.1%
CN(Cc1ccco1)C(=O)C(Cc1ccccc1)NS(=O)(=O)c1ccc2c(c1)CCC(=O)N2 (stereo unspecified),5.2%,-81.1*,-0.8%
CC1(C)CC(Nc2ccc(Nc3ccccc3)cc2)CC(C)(C)N1,3.98µM*,/,?
O=C(NNC(=O)C1CC1c1ccccc1)Nc1ccccc1 (stereo unspecified),/,-0.1,-5.1%
CN(C)c1ccc(N=Cc2ccco2)cc1,31.6µM*,-22.5,?
O=C(NCc1ccccc1)c1c(O)c2cccc3c2n(c1=O)CCC3,2.7%,7.8,-24.2%
O=C(O)c1cccc(N2C(=O)C3CC=C(Cl)CC3C2=O)c1 (stereo unspecified),1.2%,50.0,-4.0%
Cc1nc(NC(=O)c2ccccc2)sc1-c1csc(Nc2ccc(F)cc2)n1,-20.3%,-100.0*,-22.3%
O=C(O)CCCN1C(=O)/C(=C/c2ccc(-c3nc4ccccc4s3)o2)SC1=S,15.8µM*,40.6,1.8%
N#CCCn1c(=O)c(-c2ccc(Cl)cc2)nc2cnc(Oc3cccc(Cl)c3)nc21,-11.1%,/,-4.4%
COc1ccccc1CCn1c(=O)c(C)nc2cncnc21,-0.5%,/,-6.5%
CCOC(=O)C1=C(C)NC(C)=C(C(=O)OCC)C1C(=O)OCC(=O)N1CCc2ccccc21,1.4%,-99.2*,-8.8%
CS(=O)(=O)N1CCC2(CC1)CN(C(=O)Nc1cccc(F)c1)C2,-5.6%,/,0.6%
CCOC(=O)c1sc(=S)n(C)c1NC(=O)c1ccccc1Cl,/,23.2,-0.9%
COc1cc2c(cc1OC)C1Cc3ccc(OC)c(OC)c3CN1CC2 (stereo unspecified),6.4%,-86.1*,0.5%
SMILES,ALOX15B inhib,PNC inhibitor,ALOX12 inhib
Cc1ccc(N(C(=O)Cn2nnc(-c3ccccc3)n2)C(C(=O)NC2CCCCC2)c2ccccn2)cc1C (stereo unspecified),/,6.9,4.9%
COC(=O)c1ccccc1NC(=O)NCC1CCCO1 (stereo unspecified),8.7%[2.29 µM],-122.4*,-2.3%
Nc1ccc2c(c1)C(=O)C(=O)c1ccccc1-2,?,-81.1*,?
O=C(NCc1ccco1)c1cccc2c1C(=O)N(C1CCCCC1)C2,/,-100.0*,0.4%
COP(=O)(OC)C(Nc1ccc(C)cc1)c1ccc([N+](=O)[O-])cc1 (stereo unspecified),/,3.4,0.1%
CC(C)Cc1nnc(NC(=O)c2ccncc2)s1,1.6%,-26.6,-1.0%
CCOc1ccc2nc(SCC(=O)NCc3ccc4c(c3)OCO4)[nH]c2c1,5.7%,14.8,4.6%
CC(C)OC(=O)c1cc(-c2ccc(C=O)o2)ccc1Cl,/,?,-3.6%
O=C1c2ccccc2C(=O)N1CCCc1nc(-c2ccccn2)no1,-1.9%,-106.5*,0.5%
CCC(=O)Nc1c(C)cc(C)cc1Cl,-9.4%,?,-0.5%
CS(=O)(=O)Nc1ccc([N+](=O)[O-])cc1OC1CCCCC1,17.5%,/,-5.1%
Cc1ccc2[nH]c(O)c(N=NC(=O)C3CC3c3ccccc3)c2c1Br (stereo unspecified),/,-25.2,-1.8%
